Bioassay records deposited in PubChem BioAssay by Broad Institute.
Only some compounds are listed: those with a hit (about 3.1% of all), similar ones and a draw of the others.
Statin myotox sup: protects C2C12 myotubes from simvastatin toxicity | rescue of ATP level, % at 7.49 µM | ATP luminescence, 48 h; scaled: DMSO 0, geranylgeraniol control 100 | 330,000 compounds, 0.78% hits | AID 602340;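 active means mean ATP rescue above about 67%, or every replicate alone reaching that limit, limit read from the data, passing the limit was not always enough; inconclusive means no clear call, values can overlap the other calls; inactive means mean under the limit and some replicate under it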;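 further: myotubes were challenged with 10 µM simvastatin during compound exposure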
MITF TRPM1 HTS: activators of MITF-driven TRPM1 promoter activity in SK-MEL-5 cells; SK-MEL-5 TRPM1-promoter luciferase, 24 h; % of positive control, neutral wells = 0; activation, % at 12.5 µM; 300,000 compounds, 0.75% hits; AID 588334;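 active means mean activation of at least 80% with every replicate also reaching 80%; inconclusive means mean reaches 80% but some replicate falls short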;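 further: 0% = neutral control wells and 100% = parthenolide positive control wells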
esBAF inh: SWI/SNF esBAF complex inhibition; 350,000 compounds, 2% hits; reporter increase, % at 12.5 µM; mouse ES cells, Bmi1-luciferase knock-in reporter, 24 h; 100% = twice the neutral-well signal; in the data active means activation above about 40%; inconclusive means no clear call, values can overlap the other calls;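 further: 0% = median of the plate's neutral control wells and 100% = double that signal; a rise in the Bmi1 reporter signal indicates esBAF inhibition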
Wnt act: Wnt/beta-catenin pathway activation; AID 743398; 300,000 compounds, 1.2% hits; Wnt/beta-catenin reporter cell assay, activator, plate reader; activation, % at 9.35 µM; in the data active means activation above about 30%, passing the limit was not always enough; inconclusive means no clear call, values can overlap the other calls;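 further: 0% = neutral control wells and 100% = positive control wells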
Rtt109 Vps75: inhibitors of Candida albicans Rtt109/Vps75 histone acetyltransferase; Q5AAJ8; purified Rtt109/Vps75, ThioGlo CoA-SH fluorescence, 4 h; inhibition, % at 34.9 µM; 330,000 compounds, 0.16% hits;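 active means inhibition of at least 50% in every replicate; inconclusive means best replicate reaches 50% inhibition but some replicates fall short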
Target sequence (Q5AAJ8 whole entry, looked up): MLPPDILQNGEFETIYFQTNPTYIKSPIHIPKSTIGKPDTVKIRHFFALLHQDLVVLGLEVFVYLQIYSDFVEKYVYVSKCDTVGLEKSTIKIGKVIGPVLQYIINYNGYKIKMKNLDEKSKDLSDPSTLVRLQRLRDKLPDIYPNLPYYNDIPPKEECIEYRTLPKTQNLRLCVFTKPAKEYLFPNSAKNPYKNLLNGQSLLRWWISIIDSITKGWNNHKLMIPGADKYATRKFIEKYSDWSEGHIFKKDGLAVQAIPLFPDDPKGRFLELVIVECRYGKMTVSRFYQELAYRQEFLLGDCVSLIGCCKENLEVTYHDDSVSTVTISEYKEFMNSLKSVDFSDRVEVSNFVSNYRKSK
esBAF Ring1 qPCR: confirmation of esBAF inhibitors: Ring1 de-repression in mouse ESCs | shares compounds with esBAF inh | mouse ESC E14, Ring1 mRNA RT-qPCR fold change | fold change at 33 µM | 550 tested, under 10 active | AID 743176;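 active means Ring1 gene expression raised more than 2-fold over untreated cells in both replicates at either tested dose; inconclusive means only one replicate above 2-fold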;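 further: Ring1 transcript normalised to actin housekeeping signal by TaqMan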
esBAF Fgf4 qPCR: esBAF inhibition confirmed by Fgf4 repression; Fgf4 expression fold change at 33 µM; mouse ESC E14, Fgf4 mRNA qPCR fold change; stronger effect = lower value; shares compounds with esBAF inh; 550 compounds, 4% hits; AID 743177;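 active means Fgf4 expression under 0.8 fold of control in both repeat measurements at one or both tested doses; inconclusive means under 0.8 fold in just a single repeat measurement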;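 further: Fgf4 transcript normalised to actin in duplex TaqMan qPCR; cells exposed to compound for 24 h before lysis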
Bmi1 derepress: confirmation of esBAF inhibitors: Bmi1 de-repression in mouse ESCs; shares compounds with esBAF inh; mouse ESE14 ES cells, Bmi1 mRNA qPCR fold; stronger effect = higher value; fold change at 33 µM; 550 tested, under 10 active;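 active means Bmi1 expression fold change above 6 at either tested concentration, seen in replicate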
A549 cytotox: kills or reduces viability of A549 cells; shares compounds with esBAF inh; A549 cytotoxicity, plate reader; cell viability change % (negative = cytotoxic), % at 25 µM, hits read low; 550 tested, under 10 active; call rule not given here
HepG2 cytotox SP: HepG2 cell cytotoxicity at single point; activity change, negative = inhibition, % at 25 µM; shares compounds with esBAF inh; AID 743189; plate reader; stronger effect = lower value; 550 compounds, 4% hits; in the data active means activity change below about -50%
HEK293 tox SP: HEK293 cell cytotoxicity at single point; AID 743190; shares compounds with esBAF inh; plate reader; activity change, negative = inhibition, % at 25 µM, hits read low; 550 compounds, 3% hits; in the data active means activity change below about -38%, passing the limit was not always enough
An asterisk follows results filed as active; ? = inconclusive; nt = no result given.

SMILES	Statin myotox sup	MITF TRPM1 HTS	esBAF inh	Wnt act	Rtt109 Vps75	esBAF Ring1 qPCR	esBAF Fgf4 qPCR	Bmi1 derepress	A549 cytotox	HepG2 cytotox SP	HEK293 tox SP
C[C@H](NC(=O)C[C@@H]1C=C[C@H](NC(=O)C2CCOCC2)[C@H](CO)O1)c1ccccc1	-1.5	nt	-2.8	nt	nt	nt	nt	nt	nt	nt	nt
COc1ccc(CN(C)C[C@@H]2OCCCC[C@@H](C)Oc3ccc(NC(=O)Nc4c(C)noc4C)cc3C(=O)N([C@@H](C)CO)C[C@H]2C)cc1	nt	nt	4.4	nt	nt	nt	nt	nt	nt	nt	nt
CC1(C)NC(=O)N(CCOCCOc2ccccc2)C1=O	nt	15.3	nt	nt	-8.0	nt	nt	nt	nt	nt	nt
C=C1C(=O)C23C(O)C1CCC2C12COC3(O)C(O)C1C(C)(C)CCC2O (stereo not given)	110.3*	nt	9.2	-1.4	nt	nt	nt	nt	nt	nt	nt
COc1ccc(NC(=O)Nc2ccc3c(c2)CC(=O)N([C@@H](C)CO)C[C@@H](C)[C@H](CN(C)Cc2ccc(-c4ccccc4)cc2)O3)cc1	32.7	nt	2.4	nt	nt	nt	nt	nt	nt	nt	nt
O=C(NCC1CC1)[C@@H]1[C@@H](CO)[C@@H]2Cn3c(ccc(-c4cccnc4)c3=O)[C@H]1N2C(=O)C1CCCCC1	-8.9	nt	-1.5	nt	nt	nt	nt	nt	nt	nt	nt
CO[C@H]1CN(C)C(=O)c2cc(NS(C)(=O)=O)ccc2OC[C@@H](C)N(Cc2cccnc2)C[C@H]1C	-4.1	nt	-4.4	nt	nt	nt	nt	nt	nt	nt	nt
Clc1ccccc1C=NNc1ccccn1	4.7	35.0	98.1*	39.2*	-0.8	1.08	0.897	1.44	-15.1	-13.1	-4.9
COc1ccccc1C(=O)Nc1sc2c(c1C#N)CCC2	2.5	13.9	58.9*	nt	-2.0	0.896	0.815	1.57	1.1	-27.9	-10.0
C[C@@H]1CN([C@H](C)CO)C(=O)c2cccc(NC(=O)Nc3ccc(C(F)(F)F)cc3)c2O[C@@H]1CN(C)S(=O)(=O)c1ccccc1	-20.4	nt	25.4	nt	nt	nt	nt	nt	nt	nt	nt
C[C@@H]1CN([C@H](C)CO)C(=O)c2cccc(NC(=O)Nc3ccc(C(F)(F)F)cc3)c2O[C@H]1CN(C)S(=O)(=O)c1ccccc1	-31.1	nt	-3.3	nt	nt	nt	nt	nt	nt	nt	nt
O=C(NN/C(=N/S(=O)(=O)c1ccc(Cl)cc1)c1ccccc1)c1cccc(Cl)c1	0.3	42.7	36.4	33.0*	1.8	nt	nt	nt	nt	nt	nt
CC(C)c1ccc(NC(=O)c2cccnc2)cc1	-13.8	91.1*	84.9*	nt	-3.5	1.12	0.814	1.56	-1.1	-26.9	4.7
O=C1Nc2ccccc2N=C(c2ccc3c(c2)OCO3)C1N(C(=O)c1ccc2ccccc2c1)C1CC1 (stereo not given)	10.6	nt	104.8*	1.0	nt	1.01	1.05	1.21	-2.1	32.7	3.2
COc1cccc(COc2ncnc3sccc23)c1	nt	-0.7	nt	-0.2	-2.7	nt	nt	nt	nt	nt	nt
COc1ccc(-c2nc(C#N)c(NC(C)C)o2)cc1	-6.5	74.1	66.5*	14.6	1.5	1.13	1.05	1.59	-3.6	-35.3	-9.0
C[C@@H]1CN([C@H](C)CO)C(=O)c2cc(C3=CCCC3)cnc2O[C@H]1CN(C)C(=O)Cc1ccncc1	31.9	nt	2.2	nt	nt	nt	nt	nt	nt	nt	nt
O=C(C[C@@H]1CC[C@@H]2[C@H](COC[C@@H](O)CN2S(=O)(=O)c2ccccc2)O1)NCc1ccc(-c2ccccc2)cc1	-5.9	nt	2.7	nt	nt	nt	nt	nt	nt	nt	nt
COc1ccc(Cc2nc3ccc(C(=O)NCCCSC)cc3o2)cc1OC	4.7	nt	77.1*	19.7	-0.5	0.943	0.974	1.29	-9.0	-45.9	-5.2
O=C(NC1CCCCC1)c1cc(-c2cccc(Cl)c2)on1	-1.9	95.0*	60.3*	17.5	-15.8	1.23	?	1.84	-10.5	-7.9	-4.1
Nc1ccccc1/C=C/c1ccccc1N	-1.9	54.5	111.8*	20.0	-1.2	1.41	0.994	1.77	-4.0	24.4	-7.2
